# The whole screen tested about 300,000 compounds, of which about 1,700 (0.57%) were called active. Another 2% or so got no clear call; they are omitted. For the sample, actives were picked, then their nearest neighbours and some compounds at random. Values without a mark were called inactive.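 Rule for the calls: active = growth inhibition above about 58% in most replicates (limit read from the data, passing the limit was not always enough); inconclusive = exactly half the replicates above a set limit; inactive = most replicates below a set limit.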
# Test: C. albicans growth inhibition with fluconazole, primary screen, CaCi-2 strain, Alamar Blue fluorescence (AID 1979);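 note: all wells also contain fluconazole at 8 µg/ml as a sub-toxic cotreatment; 0% = median of DMSO wells and 100% = median of geldanamycin control wells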
# Conditions: C. albicans CaCi-2 (fluconazole-resistant clinical isolate) + fluconazole, 48 h, hits give high values, concentration not given here
row,Structure (SMILES),growth inhibition
1,CC(=O)c1nn(-c2ccc(C)cc2)cc1C(=O)c1cccc(Br)c1,-5.17%
2,CC[n+]1cc(C)ccc1/C=C/c1ccc(N(C)C)cc1,79.2% (active)
3,Cc1cccc(COc2ccccc2/C=N/Nc2ccc([N+](=O)[O-])cc2)c1,91.8% (active)
4,Cc1ccc(SCc2c(C(=O)N/N=C/c3cccnc3)nnn2-c2nonc2N)cc1,19.8%
5,CC1CCCCN1S(=O)(=O)c1ccc(C(=O)Nc2nnc(-c3cccs3)o2)cc1 (configuration not stated),95.4% (active)
6,Cc1ccc(Nc2nc(CSc3nnc(-c4ccncc4)n3-c3ccccc3C)cs2)cc1,113% (active)
7,COc1ccc(CCNc2cc(N3CCN(C(=O)c4ccccc4OC)CC3)ccc2[N+](=O)[O-])cc1OC,-7.13%
8,CC(C)C(=O)Nc1cccc(NC(=S)NC(=O)C(c2ccccc2)c2ccccc2)c1,50.4%
9,CC(C)c1cc(CN2CCOCC2)cc(C(C)C)c1O,5.31%
10,O=S(=O)(NCCS(=O)(=O)N1CCN(c2ccccc2)CC1)c1ccc(F)cc1,0.355%
11,COc1ccc(C2=NN(c3nc4ccccc4s3)C(=O)C2)cc1,94.5% (active)
12,O=C(COc1ccc2c3c(c(=O)oc2c1)CCC3)NC1CCCCC1,13.6%
13,Cc1c(CCOC(=O)c2cc([N+](=O)[O-])ccc2Cl)sc[n+]1CCCCS(=O)(=O)[O-],-13.2%
14,Cc1nnsc1C(=O)Nc1cccc(Cl)c1C,-1.12%
15,Cc1ccnc(NC(=O)CNC(=O)c2ccccc2)c1,-1.64%
16,Cc1nc2ccccc2nc1N/N=C/c1ccc(O)cc1O,10.5%
17,CCOC(=O)c1c(-c2ccccc2)oc2cc(Br)c(O)cc12,15.1%
18,S=c1[nH]nc(-c2cccs2)n1/N=C/c1cn(-c2ccccc2)nc1-c1ccc(Cl)cc1,-0.57%
19,COc1ccc(-c2cc(=O)oc3cc(OC(C)C(=O)NCC4CCC(C(=O)O)CC4)ccc23)cc1 (configuration not stated),-4.33%
20,CC(=O)Nc1ccc(NC(=O)COc2ncnc3ccccc23)cc1,-12.4%
21,Cc1ccc(C(=O)NCCNC(=O)c2ccccc2)cc1,5.77%
22,C=CCn1c(COc2ccc(F)cc2)nnc1SCC(=O)Nc1cccc(S(N)(=O)=O)c1,94.6% (active)
23,COc1ccccc1N1CCN(C(=O)c2cc(=O)c3cc(C)cc(C)c3o2)CC1,4.61%
24,Cc1ccc(S(=O)(=O)N2CCN(C(=O)Cc3sc(C)nc3-c3ccc(F)cc3)CC2)c(C)c1,-1.25%
25,Cc1ccc(-n2c(SCC(=O)N3c4ccccc4Sc4ccccc43)nnc2-c2ccncc2)cc1,-22.2%
26,O=C(Nc1nnc(-c2ccccc2)o1)c1cc(-c2cccs2)nc2ccccc12,89.3% (active)
27,O=C1N[C@@H](Cc2ccccc2)C(=O)N2[C@H]1C[C@]1(Br)c3ccccc3N(S(=O)(=O)c3ccccc3)[C@H]21,4.33%

# Reference: PubChem BioAssay AID1979 (Broad Institute, 2009)
